From PubChem BioAssay (Tox21)
Results filed as inconclusive are left out. Activity calls are given as the source filed them. Calls follow the shape of the full dose curve.

Legend:
[1] = target: Acetylcholinesterase (Homo sapiens) (UniProt P22303); test: Acetylcholinesterase (AChE) small molecule antagonists: colormetric cell-based qHTS assay (AID 1347395); also: nearly all actives have a fitted effect of over 30% in size
Method in brief: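 AChE inhibition read colorimetrically via DTNB–thiocholine in SH-SY5Y cells. Compound 30 min, substrate 90 min, both 37 C.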

[2] = target: Acetylcholinesterase (Homo sapiens) (UniProt P22303); test: Acetylcholinesterase (AChE) small molecule antagonists: enzyme-based qHTS assay (AID 1347397); conditions: Potency: AChE enzyme activity inhibition; outcome: AChE enzyme activity inhibition; also: nearly all actives have a fitted effect of over 55% in size
Method in brief: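 Enzyme inhibition was scored from DTNB-detected thiocholine formed by recombinant human AChE acting on acetylthiocholine. The 30 min compound preincubation and 10 min substrate reaction were both run at room temperature, with DMSO as vehicle control.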

[3] = target: Acetylcholinesterase (Homo sapiens) (UniProt P22303); test: Acetylcholinesterase (AChE) small molecule antagonists: fluorescence cell-based qHTS assay (AID 1347398); conditions: Potency: AChE activity; outcome: AChE activity; also: nearly all actives have a fitted effect of over 50% in size
Method in brief: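 Endogenous acetylcholinesterase of SH-SY5Y neuroblastoma cells is measured in situ. After overnight attachment and 30 min compound exposure, cells receive acetylthiocholine and Thiolite Green; fluorescence is read after 40 min at room temperature.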

[4] = target: Acetylcholinesterase (Homo sapiens) (UniProt P22303); test: Acetylcholinesterase (AChE) small molecule antagonists: enzyme-based qHTS assay with human liver microsomes (AID 1347399); conditions: Potency: qHTS inhibition; outcome: qHTS inhibition; also: nearly all actives have a fitted effect of over 60% in size
Method in brief: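 Recombinant human AChE (50 mU/mL in the enzyme mix) and human liver microsomes (0.25 mg/mL final) were preincubated with compound and NADPH (0.25 mg/mL final) for 30 min at 37 C. Acetylthiocholine/DTNB was then added; thiocholine was read colorimetrically after 10 min at room temperature.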
% is scaled to controls: 0 for no effect and ±100 for the full control effect.

Sequence of Acetylcholinesterase (Homo sapiens) (P22303 whole entry, looked up): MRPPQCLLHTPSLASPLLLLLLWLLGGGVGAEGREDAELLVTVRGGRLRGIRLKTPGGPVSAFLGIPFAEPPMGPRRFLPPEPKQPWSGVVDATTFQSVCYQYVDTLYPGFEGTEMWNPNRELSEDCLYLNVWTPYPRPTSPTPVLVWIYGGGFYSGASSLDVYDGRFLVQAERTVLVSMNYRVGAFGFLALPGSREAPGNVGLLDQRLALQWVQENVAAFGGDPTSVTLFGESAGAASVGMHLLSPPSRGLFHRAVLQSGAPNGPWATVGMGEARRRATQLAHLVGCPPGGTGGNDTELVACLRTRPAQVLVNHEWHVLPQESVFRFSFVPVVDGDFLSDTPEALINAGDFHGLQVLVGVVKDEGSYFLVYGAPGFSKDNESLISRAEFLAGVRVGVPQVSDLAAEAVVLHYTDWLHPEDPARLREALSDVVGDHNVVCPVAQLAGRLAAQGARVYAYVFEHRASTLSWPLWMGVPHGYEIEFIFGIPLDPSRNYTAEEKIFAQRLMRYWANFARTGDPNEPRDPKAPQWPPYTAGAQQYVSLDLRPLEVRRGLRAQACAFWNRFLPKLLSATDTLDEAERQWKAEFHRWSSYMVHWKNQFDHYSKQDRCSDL

CCCCCOC(=O)c1ccc(O)cc1
inactive: Potency [1] | Potency [2] | Potency [3] | Potency [4]

CCCCCCCCCCCCCCCCCO
inactive: activity, negative = inhibition [1] 0.97% [at 23.6 µM] | activity change, negative = inhibition [2] -1.09% [at 23.6 µM] | activity change, negative = inhibition [3] 0.561% [at 23.8 µM] | activity change, negative = inhibition [4] 3.32% [at 23.6 µM]

CC1(C)CCC[C@]2(C)[C@H]3CCO[C@]3(C)CC[C@@H]12
inactive: Potency [1] | Potency [2] | Potency [3] | Potency [4]

Cc1nc([N+](=O)[O-])cn1-c1ccc([N+](=O)[O-])cc1
inactive: Potency [1] | Potency [2] | Potency [3] | Potency [4]

CCOc1ccccc1O
inactive: Potency [1] | Potency [2] | Potency [3] | Potency [4]

NS(=O)(=O)c1cc2c(cc1Cl)NC(CSCc1ccccc1)=NS2(=O)=O
inactive: Potency [1] | Potency [2] | Potency [3] | Potency [4]

CCCCCCCCCOC(C)=O
inactive: Potency [1] | Potency [2] | Potency [3] | Potency [4]

CCN(CC)CCc1nc(-c2ccccc2)no1
inactive: Potency [1] | Potency [2] | Potency [3] | Potency [4]

CC(=O)NC(Cc1ccccc1)C(=O)O (stereo unspecified)
inactive: Potency [1] | Potency [2] | Potency [3] | Potency [4]

CCNC(=O)C1CC(C)CCC1C(C)C (stereo unspecified)
inactive: Potency [1] | Potency [2] | Potency [3] | Potency [4]

COC(C)=O
inactive: Potency [1] | Potency [2] | Potency [3] | Potency [4]

CC(C)(C)c1cc(C=O)cc(C(C)(C)C)c1O
inactive: Potency [1] | Potency [2] | Potency [3] | Potency [4]

Nc1ccc(C(=O)OCC(O)CO)cc1 (stereo unspecified)
inactive: Potency [1] | Potency [2] | Potency [3] | Potency [4]

CC(C)CCCC(C)CC=O (stereo unspecified)
inactive: Potency [1] | Potency [2] | Potency [3] | Potency [4]

CCCCCOc1ccccc1/C(=C\SC)n1ccnc1
inactive: Potency [1] | Potency [2] | Potency [3] | Potency [4]

CC1=NN(c2ccc(S(=O)(=O)O)cc2)C(=O)C1N=Nc1ccccc1 (stereo unspecified)
inactive: Potency [1] | Potency [2] | Potency [3] | Potency [4]

C=CCOCC(O)CS(=O)(=O)O (stereo unspecified)
inactive: Potency [1] | Potency [2] | Potency [3] | Potency [4]

O=c1c2ccccc2nnn1CCl
inactive: Potency [1] | Potency [2] | Potency [3] | Potency [4]

CCCCC/C=C\CCC=O
inactive: Potency [1] | Potency [2] | Potency [3] | Potency [4]

Fc1ccc(C(c2ccc(F)cc2)N2CCN(C/C=C/c3ccccc3)CC2)cc1
inactive: Potency [1] | Potency [2] | Potency [3] | Potency [4]

CC1=C(/C=C/C(C)=C/C=C/C(C)=C\C=O)C(C)(C)CCC1
inactive: Potency [1] | Potency [2] | Potency [3] | Potency [4]

CCN(CC)C(=O)Nc1ccc(OCC(O)CNC(C)(C)C)c(C(C)=O)c1 (stereo unspecified)
inactive: Potency [1] | Potency [2] | Potency [3] | Potency [4]

CCCCCCCCCCCC(=O)OCC
inactive: Potency [1] | Potency [2] | Potency [3] | Potency [4]

C=CC(=O)NC(C)(C)C
inactive: Potency [1] | Potency [2] | Potency [3] | Potency [4]

CCc1cc(C2=C(C(=O)O)N(c3ccccc3C(F)(F)F)S(=O)(=O)c3ccccc32)cc2c1OCO2
inactive: Potency [1] | Potency [2] | Potency [3] | Potency [4]

CC1C2CC(CC2C2CCCC(O)C2)C1(C)C (stereo unspecified)
inactive: Potency [1] | Potency [2] | Potency [3] | Potency [4]

CCCc1ccc(OC)cc1
inactive: Potency [1] | Potency [2] | Potency [3] | Potency [4]

C=CCn1c(=O)n(CC=C)c(=O)n(CC=C)c1=O
inactive: Potency [1] | Potency [2] | Potency [3] | Potency [4]

CC(C)c1ccc(C#N)cc1
inactive: Potency [1] | Potency [2] | Potency [3] | Potency [4]

CC[N+]1(CC)CCC(=C(c2ccccc2)c2ccccc2)C1C (stereo unspecified)
inactive: Potency [1] | Potency [2] | Potency [3] | Potency [4]

OCCC(F)(F)C(F)(F)C(F)(F)C(F)(F)C(F)(F)C(F)(F)C(F)(F)C(F)(F)F
inactive: Potency [1] | Potency [2] | Potency [3] | Potency [4]

C/C(=N\[Si](C)(C)C)O[Si](C)(C)C
inactive: Potency [1] | Potency [2] | Potency [3] | Potency [4]

C=C(C)[C@H]1CC=C(C)CC1
inactive: Potency [1] | Potency [2] | Potency [3] | Potency [4]

C[N+]1([O-])CCOCC1
inactive: Potency [1] | Potency [2] | Potency [3] | Potency [4]

CC(C)O
inactive: Potency [1] | Potency [2] | Potency [3] | Potency [4]

BrCCCCCBr
inactive: Potency [1] | Potency [2] | Potency [3] | Potency [4]

CCc1cccc(CC)c1NC(=O)CN(CC(=O)O)CC(=O)O
inactive: Potency [1] | Potency [2] | Potency [3] | Potency [4]

O=C(O)c1cc(Cl)cc([N+](=O)[O-])c1Cl
inactive: Potency [1] | Potency [2] | Potency [3] | Potency [4]

CCC(=O)OCCOc1ccccc1
inactive: Potency [1] | Potency [2] | Potency [3] | Potency [4]

O=Cc1ccc(F)cc1
inactive: Potency [1] | Potency [2] | Potency [3] | Potency [4]

CCOC(=O)CC(C)C
inactive: Potency [1] | Potency [2] | Potency [3] | Potency [4]

O=C(O)c1cccc(C(F)(F)F)c1
inactive: Potency [1] | Potency [2] | Potency [3] | Potency [4]

C=CCCC(=O)O
inactive: Potency [1] | Potency [2] | Potency [3] | Potency [4]

NS(=O)(=O)c1cc(C(=O)NN2C[C@H]3[C@H]4CCC(C4)[C@H]3C2)ccc1Cl
inactive: Potency [1] | Potency [2] | Potency [3] | Potency [4]

CC(O)C1CCCCC1 (stereo unspecified)
inactive: Potency [1] | Potency [2] | Potency [3] | Potency [4]

FC(F)(F)c1ccc(Cl)cc1Cl
inactive: Potency [1] | Potency [2] | Potency [3] | Potency [4]

NCC[C@H](O)C(=O)N[C@@H]1C[C@H](N)[C@@H](O[C@H]2O[C@H](CN)[C@@H](O)[C@H](O)[C@H]2O)[C@H](O)[C@H]1O[C@H]1O[C@H](CO)[C@@H](O)[C@H](N)[C@H]1O
inactive: activity, negative = inhibition [1] -3.35% [at 0.435 µM] | activity change, negative = inhibition [2] 0.773% [at 0.435 µM] | activity change, negative = inhibition [3] 5.79% [at 0.439 µM] | activity change, negative = inhibition [4] -1.18% [at 0.435 µM]

O=[N+]([O-])c1ccc(F)c(Cl)c1
inactive: Potency [1] | Potency [2] | Potency [3] | Potency [4]

COC(=O)/C=C(/C)N
inactive: Potency [1] | Potency [2] | Potency [3] | Potency [4]

NC(=O)C1CO1 (stereo unspecified)
inactive: Potency [1] | Potency [2] | Potency [3] | Potency [4]

CC(C)NCCCC1(C(N)=O)c2ccccc2-c2ccccc21
inactive: Potency [1] | Potency [2] | Potency [3] | Potency [4]

Cc1ccccc1N=Nc1ccc(N=Nc2c(O)ccc3ccccc23)c(C)c1
inactive: Potency [1] | Potency [2] | Potency [3] | Potency [4]

CCC(C)SSC(C)CC (stereo unspecified)
inactive: Potency [1] | Potency [2] | Potency [3] | Potency [4]

CC(=O)SC[C@@H](Cc1ccccc1)C(=O)NCC(=O)OCc1ccccc1
inactive: Potency [1] | Potency [2] | Potency [3] | Potency [4]

CC(C)(C)C1CCC(CC2=C(O)c3ccccc3C(=O)C2=O)CC1 (stereo unspecified)
inactive: Potency [1] | Potency [2] | Potency [3] | Potency [4]

CCCCCCCCC(=O)OCC(C)OC(=O)CCCCCCCC (stereo unspecified)
inactive: Potency [1] | Potency [2] | Potency [3] | Potency [4]

Cc1cc(=O)c2c(O)c3c(O)cc(=O)c4c3c3c(cc(O)c1c23)C(C)(C)C=4O
inactive: activity, negative = inhibition [1] 0.337% [at 23.6 µM] | activity change, negative = inhibition [2] 2.31% [at 23.6 µM] | activity change, negative = inhibition [3] 7.09% [at 23.8 µM] | activity change, negative = inhibition [4] 0.168% [at 23.6 µM]

CC1c2ccccc2CN1NC(=O)c1ccc(Cl)c(S(N)(=O)=O)c1 (stereo unspecified)
inactive: Potency [1] | Potency [2] | Potency [3] | Potency [4]

CCC(=O)OCc1ccc(OC)cc1
inactive: Potency [1] | Potency [2] | Potency [3] | Potency [4]

N#Cc1ccc(C(c2ccc(C#N)cc2)n2cncn2)cc1
inactive: Potency [1] | Potency [2] | Potency [3] | Potency [4]

Cc1nnc(SCC2=C(C(=O)O)N3C(=O)[C@@H](NC(=O)Cn4cnnn4)[C@H]3SC2)s1
inactive: Potency [1] | Potency [2] | Potency [3] | Potency [4]

O=C1c2ccccc2C(=O)C1(O)O
inactive: Potency [1] | Potency [2] | Potency [3] | Potency [4]

CCCCCCCCCCCCN(CCCCCCCCCCCC)CCCCCCCCCCCC
inactive: Potency [1] | Potency [2] | Potency [3] | Potency [4]

Nc1nc(-c2ccccc2)cs1
inactive: Potency [1] | Potency [2] | Potency [3] | Potency [4]

C=CCN1CCc2nc(N)sc2CC1
inactive: Potency [1] | Potency [2] | Potency [3] | Potency [4]

CCC(C)c1ccccc1 (stereo unspecified)
inactive: Potency [1] | Potency [2] | Potency [3] | Potency [4]

COc1cc(C)ccc1C(C)C
inactive: Potency [1] | Potency [2] | Potency [3] | Potency [4]

CCCCCCCCCCCCCCCCCCCl
inactive: activity, negative = inhibition [1] -3.15% [at 10.5 µM] | activity change, negative = inhibition [2] -0.128% [at 10.5 µM] | activity change, negative = inhibition [3] 5.41% [at 10.5 µM] | activity change, negative = inhibition [4] 0.243% [at 10.5 µM]

CCCC1CCOC(C)S1 (stereo unspecified)
inactive: Potency [1] | Potency [2] | Potency [3] | Potency [4]

CC(C)c1cccc(C(C)C)c1NC(=O)NS(=O)(=O)c1cc(C(C)(C)O)co1
inactive: Potency [1] | Potency [2] | Potency [3] | Potency [4]

O=[N+]([O-])c1ccc(Nc2ccc(Nc3ccccc3)c(S(=O)(=O)O)c2)c([N+](=O)[O-])c1
inactive: Potency [1] | Potency [2] | Potency [3] | Potency [4]

CC(C)(C)NCCNC(C)(C)C
inactive: Potency [1] | Potency [2] | Potency [3] | Potency [4]

CC(C)=CCC[C@H](C)CCO
inactive: Potency [1] | Potency [2] | Potency [3] | Potency [4]

NS(=O)(=O)Cc1noc2ccccc12
inactive: Potency [1] | Potency [2] | Potency [3] | Potency [4]

O=C(NN1CCCC1)NS(=O)(=O)c1ccc(Cl)cc1
inactive: Potency [1] | Potency [2] | Potency [3] | Potency [4]

CCCCc1ccc2nc(NC(=O)OC)[nH]c2c1
inactive: Potency [1] | Potency [2] | Potency [3] | Potency [4]

CC(=O)OCC1=C(C(=O)O)N2C(=O)[C@@H](NC(=O)CSc3ccncc3)[C@H]2SC1
inactive: Potency [1] | Potency [2] | Potency [3] | Potency [4]

C=C1C[C@@]23CC[C@H]4[C@@](C)(CCC[C@@]4(C)C(=O)O[C@@H]4O[C@H](CO)[C@@H](O)[C@H](O)[C@H]4O)[C@@H]2CC[C@]1(O[C@@H]1O[C@H](CO)[C@@H](O)[C@H](O[C@@H]2O[C@H](CO)[C@@H](O)[C@H](O)[C@H]2O)[C@H]1O[C@@H]1O[C@H](CO)[C@@H](O)[C@H](O)[C@H]1O)C3
inactive: Potency [1] | Potency [2] | Potency [3] | Potency [4]

CCC(Cl)CCC(Cl)C(Cl)CC(Cl)C(Cl)C(Cl)CCl (stereo unspecified)
inactive: Potency [1] | Potency [2] | Potency [3] | Potency [4]
